# Screening results deposited in PubChem BioAssay by National Center for Advancing Translational Sciences (NCATS).
# Many of the other results were omitted from the sample, so hits are more common in it than they were.
# ERK EGF block – EGF-driven ERK pathway inhibition; HEK293-V1b, EGF-stimulated phospho-ERK AlphaScreen; 130,000 tested, 0.41% active; Potency, µM (titrated, usually from 11.5 µM), for inactives: at the highest dose activity change, negative = inhibition, actives largely listed as inhibitors; AID 1454; active = well fitted inhibition curve with a large enough effect;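 note: plate controls were stimulated vehicle wells for no effect and unstimulated vehicle basal for full effect; nearly all actives have a fitted effect of over 55% in size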
#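 HEK293 cells stably expressing V1b receptor, serum-reduced (1% FBS) overnight, got compound for 30 min at 37C, then 25 nM EGF for 5 min. Lysate phospho-ERK read by AlphaScreen SureFire; AC50 from Hill fits.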
# Active calls of the source: *; [ ] = dose if it differs, or a comment. Potency is the fitted concentration of half-maximal effect.
SMILES,ERK EGF block
CN(/N=C/c1ccc([N+](=O)[O-])o1)c1ccccc1,25µM*
Cc1cccc(N=C2NC(=O)/C(=C/c3cccn3C)S2)c1,1%[57.5 µM]
Cc1ccc(N2CCOCC2)c2c1C(=O)c1ccccc1C2=O,17%
Cc1cccc(NC(=O)CSc2ccc(C(N)=O)cc2[N+](=O)[O-])c1C,-2%
COc1ccc(CCN=Cc2c(C)[nH]n(-c3ccc([N+](=O)[O-])cc3)c2=O)cc1OC,-7%
CCCCCCCC1=Cc2ccc(F)cc2C(C(C(C)=O)C(=O)OC)N1C(=O)OC (configuration not stated),-5%
CC1(C)OCC(CSC2=C(SCC3COC(C)(C)O3)C(=O)c3ncccc3C2=O)O1 (configuration not stated),-6%
c1cncc(-c2ccc3ncnc(N4CCNCC4)c3c2)c1,25%
Oc1c(N=NC(=S)Nc2ccccc2F)c2ccccc2n1Cc1ccccc1Cl,14µM*
COc1cc(OC)cc(C(=O)NNc2nc3cc4c(cc3s2)OCO4)c1,0%
Fc1ccc([C@H]2CCNC[C@H]2COc2ccc3c(c2)OCO3)cc1,-2%
Cc1nc(NC2CCCCC2)c2nc(-c3ccccc3)n(CCN3CCCC3)c2n1,5%
CC(C)[C@@H]1NC(=O)c2cc([N+](=O)[O-])cc(I)c2OCC[C@@H](C(N)=O)NC(=O)[C@H](CCC(=O)O)NC1=O,-5%
CCN(CC)Cc1c(O)ccc2c1O/C(=C\C=C\c1ccccc1)C2=O,-9%[57.5 µM]
O=S(=O)(c1ccccc1)N1CCC2(CCCN(c3ccncc3)C2)CC1,-2%
O=[N+]([O-])c1ccc(Nc2nc(Cl)nc(NCCO)n2)cc1,5%
COC(=O)N1C(C)=Cc2ccccc2C1C/C(C)=C/C(C)=O (configuration not stated),-7%
Cn1c(N2CCOCC2)c(/C=N/O)c2ccccc21,-16%
CO[C@@H](CCOCc1ccccc1)C[C@H]1O[C@H](C(=O)OC(C)C)C=C[C@@H]1C,-11%
Cc1cccc(-c2cc3nc(C)c(C)c(NCCCn4ccnc4)n3n2)c1,32µM*
COc1cc(/C=N/Nc2nc(-c3ccc(S(=O)(=O)N(C)C)cc3)cs2)ccc1O,8.9µM*
CS(=O)(=O)Nc1cccc(-c2nc(Nc3ccccc3)c3ccccc3n2)c1,26%
CCCCCCN(C(=O)CCCCCN1C(=O)NC(c2ccccc2-c2ccccc2)C(C(=O)OCc2ccccc2)=C1C)C(C(=O)NCCCC)c1ccc(OCC(=O)OC)c(C(=O)OC)c1 (configuration not stated),-7%
O=c1c(-c2cccc(F)c2)nc2cncnc2n1C1CC1,7%
CS(=O)(=O)Oc1ccc2c(c1)O/C(=C\C=C\c1ccccc1)C2=O,7.9µM*
SMILES,ERK EGF block
Cc1ccc(N/C(=N/S(=O)(=O)c2cccs2)c2ccccc2)c(C)c1,3%
COC(=O)c1cc(OC)c(OC)cc1NC(=O)c1ccccc1C,-14%
COCCCN1C(=O)CS/C1=N\S(=O)(=O)c1ccccc1,-3%[57.5 µM]
COc1ccccc1NC(=S)N(c1ccccc1)C(C)C,1%
Cc1cccc(N2CCN(C(=S)c3ccc([N+](=O)[O-])cc3)CC2)c1,18µM*
CCNC(=S)Nc1cccc(S(=O)(=O)Nc2ccccc2OC)c1,2%[57.5 µM]
O=C(NNC(=O)c1cc(-c2ccccc2)n(-c2ccccc2)n1)c1cccc([N+](=O)[O-])c1,-8%
N=c1c2c(ncn1CCCO)Oc1cc(O)ccc1C2c1ccccc1 (configuration not stated),2%[57.5 µM]
N#C/C(C(N)=O)=c1/ccc2c(c1)N1C3=C(CCCC3)CC3CCCCC31N=2 (configuration not stated),7.9µM*
COC(=O)C1(C(=O)OC)Cc2conc2[C@H]1c1ccccc1,-2%
CCN(CC)c1ccc(/C=C2/SC(=O)N(C(C)C)C2=O)o1,28µM*
CCc1ccc(/C=C2\Oc3cc(OS(C)(=O)=O)ccc3C2=O)cc1,4%
FC(F)(F)c1n[nH]c(=S)n1/N=C/c1ccco1,-2%
COc1ccc2c(c1)O[C@@H](c1ccc3c(c1)OCO3)[C@H](O)C2=O,-3%
O=[N+]([O-])c1cccc(Nc2nc(Cl)nc(Cl)n2)c1,-10%
CCCC1/C(=N/O)CC(c2ccccc2)NC1c1ccccc1 (configuration not stated),35µM*
CCC(C)C1=CC(=Nc2c(C)n(C)n(-c3ccccc3)c2=O)C=C(C(C)CC)C1=O (configuration not stated),16µM*
COC(=O)COc1ccc2c(=O)c(-c3ccccc3)coc2c1,12%[57.5 µM]
CC(C)NC(=O)N1CC2(CCN(C(=O)c3cc(C(F)(F)F)cc(C(F)(F)F)c3)CC2)C1,12%
CCN(CC)c1ccc(/C=N/N2CCN(Cc3ccccc3Cl)CC2)c(O)c1,16µM*
Cc1sc2ncnc(N/N=C/c3ccccc3O)c2c1C,4%
O=C(N/N=C/c1ccc([N+](=O)[O-])o1)C(O)c1ccccc1 (configuration not stated),1%[57.5 µM]
CCN(CC)CCCn1c(-c2ccccc2)nc2c(NCCOC)nc(C)nc21,6%
CCOC(=O)C1CSC(Cc2ccc(OCc3ccc([N+](=O)[O-])cc3)cc2)N1 (configuration not stated),0%
Nc1ccc(N)c(C(=O)O)c1,-11%[57.5 µM]
SMILES,ERK EGF block
Cc1cc(C)c2[nH]c(=O)c(CN(Cc3cccs3)C(=S)NCc3ccco3)cc2c1,10%
COC(=O)c1ccc(C23CC2(C(NP(=O)(c2ccccc2)c2ccccc2)c2ccccc2)C3)cc1 (configuration not stated),2%
CCCc1nn(C)c(C(=O)Nc2ccccc2)c1Cl,-4%
CCOC(=O)C(=O)C1(C(=O)OCC)Oc2cc(OC)cc(OC)c2C(=O)C1c1ccccc1 (configuration not stated),16%
CC(C)c1ccc(/C=C/C(=O)Nc2ccc(CN3CCOCC3)cc2)cc1,35µM*
CCCCC/C=C\C/C=C\CCCCCCCC(=O)NCCc1ccc(O)c(O)c1,-9%
C/C=C(/C)C(=O)OC1C(OC(C)=O)[C@@]2(CO)C(O)C[C@@]3(C)C(=CCC4[C@@]5(C)CCC(OC6OC(C(=O)O)[C@@H](O[C@@H]7OC(CO)C(O)C(O)C7O)C(O)[C@H]6O[C@@H]6OC(CO)C(O)C(O)C6O)[C@](C)(CO)C5CC[C@@]43C)C2CC1(C)C (some centres not stated),7%
CCN1C(=O)/C(=C\c2ccncc2)SC1=S,-15%[57.5 µM]
Cc1ccccc1-c1cncnc1Nc1ccc(F)cc1,11%
N#Cc1ccc(CN2CC[C@@]3(CCCN(C(=O)c4cccc(F)c4)C3)C2)cc1,-1%
O=Cc1s/c(=N\S(=O)(=O)c2ccccc2)n(CCCCl)c1Cl,22µM*
CCCCC[C@H](O)/C=C/C=C\C/C=C\C=C\[C@@H](O)CCCC(=O)O,-13%
Cc1cccc(N2CCN(C(=S)c3ccccc3)CC2)c1,2%[57.5 µM]
CN(C1=C(N2CCOCC2)C(=O)c2ccccc2C1=O)c1ccccc1,11µM*
CCOc1cc(/C=C/c2cc(C(=O)O)c3ccccc3n2)ccc1O,0%
COc1ccc(C2c3c(ncn(CCCO)c3=N)Oc3ccc4ccccc4c32)cc1 (configuration not stated),40µM*
O=C1C=C(Nc2ccccc2)c2ccccc2C1=O,-3%
C=CC[C@@](C(C)=O)(C(=O)OC)C(NC(=O)OC(C)(C)C)c1ccccc1 (some centres not stated),1%
CCOc1cc(/C=C2/NC(=O)N(CC(=O)OC)C2=O)ccc1OC,-3%
COc1ccc2c(C=O)cn(C)c2c1,-14%[57.5 µM]
